Bioassay records: PubChem, several laboratories
Mdm2-MdmX inh = inhibitors of human Mdm2/MdmX interaction. SaOS-2 split-luciferase Mdm2/MdmX complementation, luminescence. O15151+Q00987. actives 3% (n = 330,000). inhibition, % at 8 µM;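 active = inhibition of at least 50% at 8 µM in the primary screen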
697 NFkB inh = lowers PMA/ionomycin-induced NF-kB signal in 697 B cells. 697 B-cell NF-kB luciferase reporter, 16 h. inhibition, % at 4 µM. actives 0.33% (n = 330,000); in the data active = inhibition above about 35%
Beta apoptosis = beta cell apoptosis inhibition; actives 0.8% (n = 300,000); AID 435005; INS-1E cytokine-induced death, ATP luminescence, 48 h; percent of positive-control rescue, neutral wells zero; protection from apoptosis, % (concentration not given with the values);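 active = Every replicate reaches about 75%, or at least half do and their mean reaches it too, limit read from the data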;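 note: 0% = cytokine-treated negative control wells and 100% = positive control rescue; higher means more ATP so stronger rescue from cytokine killing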
Gli-Sufu block = blocks Gli-Sufu signaling in a luciferase reporter; AID 588413; inhibition, % at 5 µM; Sufu-KO-LIGHT fibroblasts, Gli luciferase reporter luminescence; actives 0.74% (n = 340,000);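 active = inhibition above about 55%, limit read from the data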;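 note: 0% = DMSO-treated cells and 100% = wells with medium but no cells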
Jurkat NFkB inh = lowers PMA/ionomycin-induced NF-kB signal in Jurkat cells; inhibition, % at 4 µM; actives 0.53% (n = 330,000); PMA/ionomycin-induced NF-kB luciferase reporter, luminescence; in the data active = inhibition above about 50%
Mdm2 MdmX conf = human Mdm2/MdmX binding inhibition, confirmed; shares compounds with Mdm2-MdmX inh; luminescent assay; inhibition, % at 8 µM; actives 55% (n = 10,000); AID 489028; in the data active = inhibition above about 40%
Full FLuc ctr = counter-screen for Mdm2/MdmX inhibitors: full-length luciferase; shares compounds with Mdm2-MdmX inh; SaOS-2 full-length luciferase counterscreen, luminescence; inhibition, % at 8 µM; actives 77% (n = 6,200); AID 504607;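 active = mean inhibition at 8 µM reaching about 37%, which flags the compound as non-specific, limit read from the data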;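 note: p53-null SaOS-2 cells with luciferase driven by a doxycycline-inducible promoter; compound on cells about two nights before reading with doxycycline added after day one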
* marks the source's active call; other numbers are inactive results; x = no result given. An excerpt weighted towards active compounds, which were near 4% of everything screened.

SMILES	Mdm2-MdmX inh	697 NFkB inh	Beta apoptosis	Gli-Sufu block	Jurkat NFkB inh	Mdm2 MdmX conf	others
CCN(c1ccc(OC)cc1)S(=O)(=O)c1ccc(-c2cc(C)no2)s1	57*	-8	4	14	31	48*	Full FLuc ctr=59*
O=C(N/N=C/c1cc(Br)cc(Br)c1O)c1cccc(S(=O)(=O)N2CCOCC2)c1	59*	-9	-11	-2	-2	60*	Full FLuc ctr=30
CC(C)C(C(=O)NCC1CCCO1)N(Cc1ccccc1)C(=O)CNS(=O)(=O)c1ccccc1 (centres undefined)	-3	0	5	-10	-7	x
COc1cccc(C(NC(C)=O)c2ccc3cccnc3c2O)c1 (centres undefined)	82*	-21	82*	69*	46	80*	Full FLuc ctr=29
O=C(NC(=S)/C(=C1\CCCCCN1)[N+](=O)[O-])c1ccccc1	85*	-222	1	18	-65	79*	Full FLuc ctr=142*
C=CCn1c(-c2ccc(OC)cc2)csc1=Nc1c(C)n(C)n(-c2ccccc2)c1=O	16	21	5	-6	1	x
COc1ccc(C2CC(c3cccc(F)c3)=NN2c2ccc(S(N)(=O)=O)cc2)cc1 (centres undefined)	81*	15	x	10	x	10
COc1ccc(S(=O)(=O)Nc2cc3c(cc2C(C)=O)OCO3)cc1	63*	-22	3	-4	49	51*	Full FLuc ctr=63*
CCC(CC)N=C1NS(=O)(=O)c2cc([N+](=O)[O-])ccc21	-26	16	7	4	6	x
CC(=O)N1CCC(C(=O)N2CCN(S(=O)(=O)c3cccs3)CC2)CC1	4	-8	-3	13	-8	x
COc1ccc(-c2oc(=O)c3cc(OC)c(OC)cc3c2-c2ccc3c(c2)OCO3)cc1	25	15	2	5	-25	x
O=C1c2cccc3c([N+](=O)[O-])ccc(c23)C(=O)N1c1nccs1	92*	14	9	7	-3	90*	Full FLuc ctr=27
CCOC(=O)c1nn2c(C(F)(F)F)cc(-c3ccc(OC)cc3)nc2c1Br	34	-5	0	7	-26	x
Cc1cc(O)c(C(C)C)cc1N=Nc1ccccc1C(=O)O	3	-1	-1	3	0	x
Cc1ccc(S(=O)(=O)NCCS(=O)(=O)N2CCN(c3ccc(F)cc3)CC2)cc1	-12	2	4	3	19	x
Cc1cc(C)n2nc(C(=O)Nc3ccn(Cc4ccccc4C)n3)cc2n1	-15	10	-3	-4	-11	x
COc1ccc(S(=O)(=O)N2CCCC(C(=O)NCC3CCCO3)C2)cc1OC (centres undefined)	19	2	-8	9	11	x
CC(C)(C)[C@@H]1C=C(C(=O)O)[C@H](c2ccc(Cl)cc2)N1S(=O)(=O)c1ccccc1	16	9	x	-21	9	x
CCCC[C@@H](CNC)NC[C@H](NCCCCC1CCCCC1)C(C)C	98*	-6	x	7	6	43*	Full FLuc ctr=65*
O=C(CCN1C(=O)/C(=C\c2ccccc2)SC1=S)N1CCCCC1	57*	3	-96	-7	-7	72*	Full FLuc ctr=61*
O=c1nc2n(c3cccc(Cl)c13)CCCCC2	-1	19	-10	-11	14	x
O=C(N/N=C/C=C/c1ccccc1)NC1CCCCC1	0	-24	-2	-15	-15	x
C(=N\Nc1nc2ccccc2[nH]1)/c1ccccc1	-37	-72	12	-45	-68	x
CCCCC(=O)NC(c1ccc([N+](=O)[O-])cc1)c1c(O)ccc2ccccc12 (centres undefined)	47	-26	33	6	20	x
CCSc1nc2ccccc2n1C(=O)/C=C/c1ccc(OC)c(OC)c1	100*	-168	-1	8	43	99*	Full FLuc ctr=54*
NC(=O)c1nn(-c2ccccc2)nc1NC(=O)Cn1nnc(-c2ccccc2)n1	61*	6	-4	-5	4	-6
COc1cc(OC)c(C(=O)O/N=C(\N)c2cccc(C)c2)cc1OC	79*	-18	-2	0	-9	47*	Full FLuc ctr=100*
Cn1c(=O)c2sccc2n(Cc2ccccc2)c1=O	33	10	-6	2	8	x
